Measurements as given in PubChem BioAssay (Tox21).
Inconclusive results are not listed. Active and inactive are the calls of the source. Unless noted, calls come from the whole dose curve; as a rule, active = well fitted curve in the direction sought with a large enough effect in the repeat runs; inconclusive = weak or mixed curves; inactive = no such curve, though single readings can be large; an effect the other way counts as inactive or inconclusive.

Key:
[1] = qHTS assay for small molecule agonists of the p53 signaling pathway (AID 651631; calls by dose curve; note: nearly all actives have a fitted effect of over 15% in size)
How it was run: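 Readout was fluorescence from the LiveBLAzer FRET substrate, applied for 2 h at room temperature after 16 h compound exposure at 37 °C. Cells were the p53RE-bla HCT-116 line, with beta-lactamase driven by p53 response elements.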

[2] = qHTS assay for small molecules that induce genotoxicity in human embryonic kidney cells expressing luciferase-tagged ATAD5 (AID 651632); note: nearly all actives have a fitted effect of over 15% in size
How it was run: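 Reporter cells (HEK293T) express luciferase-tagged ATAD5, a protein that accumulates after DNA damage. Treat 16 hr at 37C/5% CO2, add Amplite, wait 30 min at RT, and read luminescence.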

[3] = qHTS assay for small molecule agonists of the p53 signaling pathway - cell viability (AID 651633; calls by dose curve; note: series mostly up to about 83 µM; nearly all actives have a fitted effect of over 30% in size)
How it was run: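 p53RE-bla cells, seeded at 4,000 per well and rested 5 h at 37 C/5% CO2, received compounds in DMSO for 16 h at 37 C. CellTiter-Glo was then added, and luminescence was read after 30 min at room temperature to gauge cytotoxicity.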

[4] = qHTS assay for small molecules that induce genotoxicity in human embryonic kidney cells expressing luciferase-tagged ATAD5 - cell viability (AID 651634; calls by dose curve; note: nearly all actives have a fitted effect of over 25% in size)
How it was run: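 Seeding of 2,000 HEK293T ATAD5-luciferase cells per well preceded pin-tool compound transfer. Plates sat 15.5 hr at 37C under 5% CO2, then fluorescence was read after 30 min with CellTiter-Fluor.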

[5] = qHTS assay for small molecule disruptors of the mitochondrial membrane potential - cell viability (AID 720634; calls by dose curve;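 note: human HepG2 liver cancer cells; series mostly up to about 83 µM; nearly all actives have a fitted effect of over 20% in size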)
How it was run: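 Measuring cytotoxicity alongside mitochondrial potential, the screen quantified ATP by luminescence in HepG2 cells after 1 hr compound incubation and a 30 min room-temperature CellTiter-Glo step.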

[6] = qHTS assay for small molecule disruptors of the mitochondrial membrane potential (AID 720635)
How it was run: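 HepG2 cells (2,000/well) attached overnight at 37C, then took compound for 1 hr at 37C, 5% CO2. Mito-MPS dye was added for 30 min; fluorescence was read at 490/535 nm (monomers) and 540/590 nm (aggregates).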

[7] = qHTS assay to test for compound auto fluorescence at 590 nm (red) in HepG2 cells (AID 720674)
How it was run: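 Compound auto-fluorescence is scored relative to Rose Bengal sodium, measured at 540/590 nm in live HepG2 cultures after 1 hr compound contact (37 C, 5% CO2).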

[8] = qHTS assay to test for compound auto fluorescence at 535 nm (green) in HepG2 cells (AID 720675)
[9] = qHTS assay to test for compound auto fluorescence at 460 nm (blue) in HEK293 cells (AID 720678)
How it was run: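 HEK293 cells (2,000 per well, medium with 10% dialyzed FBS) attached for 4-5 hr at 37C, then received compound and stood overnight at 37C, 5% CO2. Blue fluorescence was read at Ex/Em 405/460 nm and expressed relative to triamterene.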

[10] = qHTS assay to test for compound auto fluorescence at 590 nm (red) in HEK293 cells (AID 720679)
How it was run: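 HEK293 cells (2,000/well, medium with 10% dialyzed FBS) attached for 4-5 hr at 37C, received 23 nL compound and were incubated overnight at 37C, 5% CO2. Red fluorescence was then read at 540/590nm Ex/Em, referenced to Rose Bengal sodium.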

[11] = qHTS assay to test for compound auto fluorescence at 535 nm (green) in HEK293 cells (AID 720680)
[12] = qHTS assay to test for compound auto fluorescence at 460 nm (blue) in HEK293 cell free culture (AID 720681)
How it was run: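 Test compounds were pinned into cell-free culture medium (DMEM with 10% FBS) and fluorescence was read directly at Ex/Em 405/460 nm. Signals were expressed as fluorescence equivalents of triamterene, with DMSO vehicle as control.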

[13] = qHTS assay to test for compound auto fluorescence at 535 nm (green) in HEK293 cell free culture (AID 720682)
How it was run: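 Compounds were pin-transferred into cell-free DMEM with 10% FBS, and green fluorescence was read at excitation 485 nm and emission 535 nm. Intensities were expressed as fluorescein-equivalent values.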

[14] = qHTS assay to test for compound auto fluorescence at 590 nm (red) in HEK293 cell free culture (AID 720683)
How it was run: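 Tox21 10K library compounds were pinned into cell-free DMEM with 10% FBS and fluorescence was read at excitation 540 nm. Activity is expressed as Rose Bengal sodium equivalency.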

[15] = qHTS assay to test for compound auto fluorescence at 590 nm (red) in HepG2 cell free culture (AID 720684)
How it was run: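 Measured in medium alone (MEM containing 10% FBS) following pintool addition of compound; emission at 590 nm with 540 nm excitation, referenced to Rose Bengal sodium.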

[16] = qHTS assay to test for compound auto fluorescence at 460 nm (blue) in HepG2 cell free culture (AID 720685)
How it was run: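 Compound (23 nL) or DMSO pinned into cell-free MEM with 10% FBS; blue fluorescence read at 405/460 nm excitation/emission, expressed as auto-fluorescence equivalency to triamterene.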

[17] = qHTS assay to test for compound auto fluorescence at 535 nm (green) in HepG2 cell free culture (AID 720686)
[18] = qHTS assay to test for compound auto fluorescence at 460 nm (blue) in HepG2 cells (AID 720687)
How it was run: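 Cells (2,000/well in MEM with 10% FBS) attached overnight at 37 C, then were exposed to compound or DMSO for 1 hr at 37 C, 5% CO2. Fluorescence read at Ex/Em 405/460 nm, expressed as triamterene-equivalent signal.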

[19] = molecular target: Glucocorticoid receptor (Homo sapiens) (UniProt P04150); assay: qHTS assay to identify small molecule agonists of the glucocorticoid receptor (GR) signaling pathway (AID 720691; active = well fitted activation curve with a large enough effect in the signal ratio in the repeat runs, not every such curve was filed as active; the % refers to the signal ratio)
How it was run: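 Reporter read-out: fluorescence intensity following 2 h room-temperature LiveBLAzer B/G FRET substrate loading. Prior step: GR-bla HeLa cells held 4 h, then treated 18 h at 37 C.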

[20] = molecular target: Glucocorticoid receptor (Homo sapiens) (UniProt P04150); assay: qHTS assay to identify small molecule antagonists of the glucocorticoid receptor (GR) signaling pathway (AID 720692; active = well fitted inhibition curve with a large enough effect in the signal ratio in the repeat runs, not every such curve was filed as active; the % refers to the signal ratio)
How it was run: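 Dexamethasone (5 nM final) stimulated a stably integrated GRE-beta-lactamase reporter in HeLa cells during 18 h co-incubation with compounds; signal was quantified as fluorescence intensity of B/G FRET substrate after 2 h.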

Measured: Potency

Sequence of Glucocorticoid receptor (Homo sapiens) (P04150 whole entry, looked up): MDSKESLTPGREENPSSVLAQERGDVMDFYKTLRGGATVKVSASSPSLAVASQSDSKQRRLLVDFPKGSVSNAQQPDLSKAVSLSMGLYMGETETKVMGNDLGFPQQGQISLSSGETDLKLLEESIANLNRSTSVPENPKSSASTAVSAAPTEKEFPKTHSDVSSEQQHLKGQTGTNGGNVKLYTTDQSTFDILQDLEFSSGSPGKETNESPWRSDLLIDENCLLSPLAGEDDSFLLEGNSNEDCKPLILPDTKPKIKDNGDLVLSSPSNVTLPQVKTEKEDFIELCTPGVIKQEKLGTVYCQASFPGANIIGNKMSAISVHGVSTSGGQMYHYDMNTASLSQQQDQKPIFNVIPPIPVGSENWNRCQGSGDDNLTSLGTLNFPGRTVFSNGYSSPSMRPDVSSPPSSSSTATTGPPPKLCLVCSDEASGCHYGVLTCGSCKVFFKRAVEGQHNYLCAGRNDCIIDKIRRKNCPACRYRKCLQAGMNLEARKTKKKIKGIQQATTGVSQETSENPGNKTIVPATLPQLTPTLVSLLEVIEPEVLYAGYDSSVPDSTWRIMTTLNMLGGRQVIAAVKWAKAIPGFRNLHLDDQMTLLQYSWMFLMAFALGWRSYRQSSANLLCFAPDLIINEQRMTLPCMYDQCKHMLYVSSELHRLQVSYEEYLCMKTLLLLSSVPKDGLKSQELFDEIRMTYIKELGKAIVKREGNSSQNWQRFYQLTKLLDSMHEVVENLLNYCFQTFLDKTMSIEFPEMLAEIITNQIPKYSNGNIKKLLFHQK

O=C(O)CCSCCC(=O)O
inactive: [1] | [2] | [3] | [4] | [5] | [6] | [7] | [8] | [9] | [10] | [11] | [12] | [13] | [14] | [15] | [16] | [17] | [18] | [19] | [20]

CC(C)C(=O)OC(=O)C(C)C
inactive: [1] | [2] | [3] | [4] | [5] | [6] | [7] | [8] | [9] | [10] | [11] | [12] | [13] | [14] | [15] | [16] | [17] | [18] | [19] | [20]

CC[C@H]1OC(=O)[C@H](C)[C@@H](O[C@H]2C[C@@](C)(OC)[C@@H](O)[C@H](C)O2)[C@H](C)[C@@H](O[C@@H]2O[C@H](C)C[C@H](N(C)C)[C@H]2O)[C@](C)(OC)C[C@@H](C)C(=O)[C@H](C)[C@@H](O)[C@]1(C)O
inactive: [1] | [2] | [3] | [4] | [5] | [6] | [7] | [8] | [9] | [11] | [12] | [13] | [14] | [15] | [16] | [17] | [18] | [19] | [20]

NC(=O)N[C@@H](CCC(=O)O)C(=O)O
inactive: [1] | [2] | [3] | [4] | [5] | [6] | [7] | [8] | [9] | [10] | [11] | [12] | [13] | [14] | [15] | [16] | [17] | [19] | [20]

CC1=NS(=O)(=O)c2cc(Cl)ccc2N1
inactive: [1] | [2] | [3] | [4] | [5] | [6] | [7] | [8] | [9] | [10] | [11] | [12] | [13] | [14] | [15] | [16] | [18] | [19] | [20]

C=CC(C)(CCC=C(C)C)OC(=O)CC (stereo unspecified)
inactive: [1] | [2] | [3] | [4] | [5] | [6] | [7] | [8] | [10] | [11] | [12] | [13] | [14] | [15] | [16] | [17] | [18] | [19] | [20]
